{"source": "PubChem BioAssay AID652094", "about": "(National Center for Advancing Translational Sciences (NCATS), 2013)", "note": "Active and inactive are the calls of the source.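 Rule for the calls: active = lower glucosylceramide lipid buildup in Gaucher patient macrophages after compound treatment; inactive = the rest.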", "data": [{"experiment": "Extended Characterization of Activators of N370S glucocerebrosidase as a Potential Chaperone Treatment of Gaucher Disease: Quantification of GlcCer accumulation in Gaucher macrophages", "conditions": "Gaucher patient macrophages, GlcCer-BODIPY accumulation fluorescence", "from_the_text": "Glucocerebrosidase (GCase) catalyzes the hydrolysis of beta-glucocerebroside (GC) to glucose and ceramide in lysosomes. Mutations in the glucocerebrosidase gene result in Gaucher disease, an autosomal recessive lysosomal storage disorder. Many of the mutations encountered in patients with Gaucher disease are missense alterations that may cause misfolding, decreased stability and/or mistrafficking of this lysosomal protein. […] These inhibitors include iminosugar analogs and other inhibitors that were discovered as part of previous work. However, the enhancement of enzyme activity by the chaperone action of an enzyme inhibitor must be balanced against the direct inhibition of the enzyme. […] In this extended characterization of our probe, we have further characterized the activity of probes in relevant models of Gaucher disease. This assay attempts to quantitate GC concentration in patient-derived macrophages following compound incubation. NIH Chemical Genomics Center [NCGC] NIH Molecular Libraries Probe Production Centers Network [MLPCN] […]\nIn order to quantify macrophage GlcCer accumulation, erythrocyte ghosts were labeled with N-[11- (dipyrrometheneboron difluoride) undecanoyl]-D-Glucosyl-beta1-1'-D-erythro-sphingosine (C11 TopFluor Glucosyl Ceramide) (Avanti Polar Lipid) for 30 min at 37 degrees C and fluorescence measured at 495/503 nm on a Victor 1420 multi-label counter (PerkinElmer).", "values": [{"smiles": "C#Cc1ccc(NC(=O)c2cnn3c(C)cc(C)nc23)cc1", "outcome": "active; decreased"}]}]}
